Sampled rows, rich in hits. Any-hit rate of the full collection: about 19%.
TDP1 block = qHTS Assay for Inhibitors of Tyrosyl-DNA Phosphodiesterase (TDP1); Tyrosyl-DNA phosphodiesterase 1 (Homo sapiens), Q9NUW8; recombinant TDP1, AlphaScreen DNA substrate cleavage; Potency, µM (doses to about 130 µM), for the others: at the top dose activity change, negative = inhibition, hits mostly inhibitors; 350,000 tested, 0.28% active; AID 485290, 2010; note: potency is the fitted concentration of half-maximal effect; nearly all actives have a fitted effect of over 40% in size
Target sequence (Q9NUW8 whole entry, looked up): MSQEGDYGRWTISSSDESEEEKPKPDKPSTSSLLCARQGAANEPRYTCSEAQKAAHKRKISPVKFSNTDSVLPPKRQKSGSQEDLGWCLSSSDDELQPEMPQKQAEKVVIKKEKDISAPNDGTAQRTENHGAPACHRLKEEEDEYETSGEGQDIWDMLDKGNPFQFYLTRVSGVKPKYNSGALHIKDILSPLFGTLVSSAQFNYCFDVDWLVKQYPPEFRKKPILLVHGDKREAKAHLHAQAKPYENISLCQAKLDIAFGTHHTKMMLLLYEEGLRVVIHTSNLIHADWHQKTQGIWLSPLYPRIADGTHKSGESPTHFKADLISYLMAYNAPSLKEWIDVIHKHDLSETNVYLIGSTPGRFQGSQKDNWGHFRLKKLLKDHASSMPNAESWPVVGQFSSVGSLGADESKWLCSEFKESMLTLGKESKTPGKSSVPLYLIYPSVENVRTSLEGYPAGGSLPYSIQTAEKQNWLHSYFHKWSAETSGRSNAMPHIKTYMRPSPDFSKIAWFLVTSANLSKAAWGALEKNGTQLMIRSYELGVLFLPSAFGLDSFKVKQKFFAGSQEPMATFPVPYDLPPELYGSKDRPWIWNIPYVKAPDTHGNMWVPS
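AlphaScreen read-out: signal falls as enzyme removes the 3' tyrosine-FITC from a 5'-biotinylated DNA oligo (15 nM, 5 min, RT). Enzyme was E. coli-made recombinant Tdp1 at 1 nM, exposed to compound for 15 min beforehand; beads 10 ug/ml, 10 min.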
Giardia killer = Small Molecules that selectively kill Giardia lamblia: qHTS; Giardia lamblia trophozoite viability; activity change, % at 7.66 µM, hits read low; 340,000 tested, 0.15% active; AID 540267, 2011; in the data active = activity change below about -80%; inconclusive = between about -30% and that limit;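 note: parasites exposed to compound for two days anaerobically before the ATP read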
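Giardia trophozoites, 100 cells per well, were exposed to compounds for 48 hrs at 37 deg C under anaerobic conditions; viability was then read as ATP content by bioluminescence after 15-30 min at room temperature.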
ELG1 DNA repair = qHTS screen for small molecules that inhibit ELG1-dependent DNA repair in human embryonic kidney (HEK293T) cells expressing luciferase-tagged ELG1. AID 504467, 2011. Potency, µM (top dose mostly 46.1 µM), for the others: at the top dose activity change, negative = inhibition, usual class: inhibitors. HEK293T ELG1-luciferase reporter, luminescence, 16 h; DNA damage induced by 5-fluorouridine. 330,000 tested, 2.3% active; note: potency is the fitted concentration of half-maximal effect; nearly all actives have a fitted effect of over 55% in size
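Overnight (16 hr) co-exposure of 2,000 cells/well to 5-fluorouridine and compound at 37 °C preceded detection. Luciferase was quantified via ONE-Glo luminescence; loss of signal denotes inhibition.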
IL1B secr inh = qHTS for Inhibitors of Inflammasome Signaling: IL-1-beta AlphaLISA Primary Screen. THP-1 LPS/ATP IL-1B secretion, AlphaLISA, 16 h; hits give low values. activity change, % at 57.5 µM. 360,000 tested, 4.7% active; in the data active = activity change below about -50%; inconclusive = mostly about -30% to -49%
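THP-1 cells pretreated 1 hr with compounds (up to 57.5 uM final), then stimulated with LPS (250 ng/mL final) plus ATP (1.25 mM final); secreted IL-1B measured by AlphaLISA after 16 hr, decreased signal indicating inhibition.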
TDP1 cell CPT = qHTS for Inhibitors of human tyrosyl-DNA phosphodiesterase 1 (TDP1): qHTS in cells in presence of CPT; AID 686979, 2013; 420,000 tested, 12% active; Potency, µM (highest dose often 46.2 µM), inactives show top-dose activity change, negative = growth inhibition, hits mostly inhibitors; chicken DT40 Tdp1-/-;hTDP1 cells + 20 nM CPT, ATP luminescence, 48 h; note: potency is the fitted concentration of half-maximal effect; nearly all actives have a fitted effect of over 55% in size
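Chicken DT40 Tdp1-/- cells complemented with human TDP1, 400 cells/well, exposed to compounds plus 20 nM camptothecin for at least 48 h at 37 C; viability read as ATP content by CellTiter-Glo luminescence.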
TDP1 cell noCPT = qHTS for Inhibitors of human tyrosyl-DNA phosphodiesterase 1 (TDP1): qHTS in cells in absence of CPT. DT40 Tdp1-/- hTDP1 cells, no CPT, ATP luminescence, 48 h. Potency, µM (doses to about 46.2 µM), inactives show at the top dose activity change, negative = growth inhibition, usual class: inhibitors. 420,000 tested, 15% active; note: potency is the fitted concentration of half-maximal effect; nearly all actives have a fitted effect of over 55% in size
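Luminescent ATP content (CellTiter-Glo) served as the growth readout. Knockout chicken DT40 cells expressing human TDP1 were exposed to compounds without camptothecin for a minimum 48 hr at 37 °C.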
Active calls of the source: *; ? = inconclusive; / = no result given; [ ] = remark or other dose. Unless noted, calls come from the whole dose curve; as a rule, active = well fitted curve in the direction sought with a large enough effect; inconclusive = small, poorly fitted or top-dose-only effect, or another doubt; inactive = no such curve, though single readings can be large; an effect the other way counts as inactive or inconclusive. % is set by controls: 0 for no effect and ±100 for the full control effect.

SMILES | TDP1 block | Giardia killer | ELG1 DNA repair | IL1B secr inh | TDP1 cell CPT | TDP1 cell noCPT
CCN1C(=O)c2ccccc2Sc2ccc(NC(=O)COc3ccc(Cl)cc3)cc21 | 11% | / | / | / | 16µM* | 18µM*
COc1cc2[nH]c(=O)c(C(=O)NCc3ccccc3Cl)c(O)c2cc1OC | -1% | 27 | -13% | -10 | 15µM* | 18µM*
CC(=O)c1c(C)[nH]c(C(=O)OCC(=O)NCCCc2ccccc2)c1C | 0%[56.1 µM] | -22 | ? | 0 | ? | ?
Cc1c(C(=O)NCc2ccccc2C(F)(F)F)sc(=O)n1Cc1ccc(Cl)c(Cl)c1 | / | / | / | -72* | ? | ?
Cc1cc(C)nc(SCC(=O)Nc2ccnc3ccccc23)n1 | 0% | -5 | ? | ? | 1.6µM* | 0.65µM*
O=C(c1ccc(Br)cc1)N(Cc1ccco1)c1ccccn1 | 5% | / | / | / | 0% | ?
CCn1cc(/C=C(\NC(=O)c2cc(OC)c(OC)c(OC)c2)C(=O)N2CCOCC2)c2ccccc21 | / | / | / | -18 | -3% | ?
O=C(N/N=C/c1ccc(O)cc1)c1[nH]c2ccc(Br)cc2c1-c1ccccc1 | 3% | -6 | -3% | 122 | 3.7µM* | 2.9µM*
CC(=O)CC1(O)C(=O)N(Cc2ccccc2)c2ccccc21 (stereo not given) | 0% | -8 | 30% | 14 | ? | ?
O=[N+]([O-])c1ccc(Cl)c(/C=N/N2CCN(Cc3ccccc3Cl)CC2)c1 | 11% | -2 | -1% | -7 | ? | 21µM*
O=C(CCc1cn(Cc2ccc(F)cc2)c2ccccc12)NCCc1ccc(Cl)cc1 | 3% | / | / | / | ? | 18µM*
NC(N)=NN=C(c1ccc(F)cc1)c1ccc(C(F)(F)F)cc1 | / | 5 | / | -104* | 2.6µM* | 2.3µM*
Cc1ccc(OC(=O)c2cc(-c3ccc4c(c3)OCCO4)on2)cc1C | -1% | / | / | / | -2% | -14%
CCOc1ccc(NC(=O)N(Cc2c[nH]c3ccccc23)C2CCCCCC2)cc1 | 7% | / | / | / | 9.2µM* | ?
O=C(Nc1cc(C(F)(F)F)ccc1Cl)c1noc2c1CCCCC2 | -5% | / | / | / | ? | ?
NS(=O)(=O)c1ccc(NC(=O)CN2C(=O)COc3ccc(Cl)cc32)cc1 | -1% | / | / | / | -14% | -13%
Cc1ccc(C(=O)NCCn2c(C)cc3ccccc32)cc1C | 2% | / | / | / | 12µM* | 10µM*
COc1ccccc1-c1noc(CCC(=O)NC2CCCCC2)n1 | 1% | -22 | -24% | -7 | -27% | -17%
CCOc1c2ccc(C(=O)NCc3ccc(C(F)(F)F)cc3C(F)(F)F)cc2nn1C | 4% | 35 | ? | -51* | -16% | -23%
CCCCC(=NCCc1c(C)[nH]c2ccccc12)C1=C(O)CC(c2ccccc2)CC1=O (stereo not given) | 5% | 34 | ? | ? | 5.8µM* | 5.2µM*
Cc1cc(C(=O)Nc2ccc3c(c2)CCC3)ccc1[N+](=O)[O-] | / | 6 | / | -69* | 4% | ?
CC(=O)Oc1ccc(-c2cccc(C(=O)OCC(=O)N(C)c3ccccc3)c2)cc1 | 5% | -9 | -29% | 0 | ? | 23µM*
COc1cc(NC(=O)COc2cccc3c2OC(C)(C)C3)cc(OC)c1OC | 1% | -10 | 13µM* | 0 | 13µM* | 8.2µM*
O=c1/c(=C/c2ccco2)sc2n1CN(c1ccccc1)CN=2 | -3% | -18 | ? | -16 | -17% | ?
COc1ccccc1C(=O)Nc1ccccc1SCc1cc(=O)c2ccccc2[nH]1 | 5% | / | / | / | ? | ?
SMILES | TDP1 block | Giardia killer | ELG1 DNA repair | IL1B secr inh | TDP1 cell CPT | TDP1 cell noCPT
O=C(COC(=O)c1ccc(OC(F)(F)F)cc1)NCCN1C(=O)CSC1=O | -1% | -17 | 1% | -9 | -6% | 0%
Cc1nc2ccc(C(=O)N3CCOc4ccc(CN5CCOCC5)cc4C3)cc2nc1C | / | / | / | / | -5%[9.04 µM] | -3%
COCCNc1nc(NCc2ccc(C)cc2C)c2sccc2n1 | / | / | / | 2 | 15µM* | 15µM*
Cc1ccc2c(=O)c(C(=O)c3ccc(F)cc3)cn(CC(=O)Nc3ccc4c(c3)OCCO4)c2n1 | 1% | / | / | / | -26% | -20%
c1cc2c(cc1C1=Nn3c(nnc3C3CCCCC3)SC1)OCO2 | 9% | 29 | ? | 0 | 18µM* | 13µM*
COc1ccccc1-c1ccc2ncnc(N3CCN(C)CC3)c2c1 | 12%[56.1 µM] | / | / | / | 9.2µM* | 7.3µM*
CN(Cc1ccc(Cl)cc1)C(=O)COC(=O)CSc1ccc([N+](=O)[O-])cc1 | 6% | -4 | 7% | 2 | 5% | -12%
CN1/C(=C\C=C2/SC(=S)NC2=O)C(C)(C)c2ccccc21 | 6% | -2 | ? | 27 | 8.2µM* | 5.8µM*
O=C(Nc1ccc2oc(-c3ccccc3)nc2c1)c1cccs1 | 0%[56.1 µM] | -5 | ? | -19 | ? | ?
O=C(CSC1=NCCS1)Nc1ccnc2ccccc12 | -2% | -5 | ? | ? | 6.5µM* | 9.2µM*
NS(=O)(=O)c1cccc(NC(=O)c2cccs2)c1 | / | 8 | -4% | -7 | 21µM* | ?
CCN(CC)c1ccc(NC(=O)Nc2ccccc2)cc1 | / | -10 | ? | ? | -8% | ?
Cc1[nH]n(-c2ccc(Cl)cc2)c(=O)c1C(=O)c1ccccc1 | 6% | 1 | -4% | -8 | ? | ?
Cc1cccn2cc(CCNC(=O)Cc3cccs3)nc12 | 7% | 7 | ? | -74* | 6% | 1%
COc1ccc(N2CCN(C(=O)CN3C(=O)NC4(CCCc5ccccc54)C3=O)CC2)cc1 (stereo not given) | -1% | ? | -10% | -4 | -8% | 16µM*
CCOC(=O)C1CCN(S(=O)(=O)c2cc3c4c(c2)CC(=O)N4CCC3)CC1 | 5% | / | / | / | -10% | ?
Cc1cccc(NC2=C(NC(=O)c3ccccc3)C(=O)c3ccccc3C2=O)c1 | 9% | -4 | ? | -74* | 10µM* | 12µM*
CCOC(=O)c1cccc(NC(=O)C2(S(=O)(=O)c3ccc(C)cc3)CC2)c1 | -3% | 0 | -3% | 8 | -29% | ?

Bioassay records (PubChem)
